Source: PubChem (The Scripps Research Institute Molecular Screening Center)
ssDAF12 agonist: S. stercoralis DAF-12 nuclear receptor activators, primary screen, cell-based, luminescence, HEK293, GRIP1 co-expression, lit1-tk-luc; Nuclear hormone receptor DAF-12 (Strongyloides stercoralis); HEK293 ssDAF-12/GRIP1 lit1-tk-luc reporter; % of 3 µM dafachronic acid response; activation, % at 6.8 µM; actives 1% (n = 370,000);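 active = activation above the mean over all tested compounds plus 3 SD, cut at about 0.9% in these data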;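 also: 0% = DMSO-only wells and 100% = 3 µM delta7-dafachronic acid wells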
DAX1 inh-1: DAX1 (NR0B1) inhibitors on StAR promoter, primary screen, cell-based, luminescence, SF-1 (NR5A1), full-length DAX-1 | inhibition, % at 6.8 µM | HEK293T StAR-luciferase reporter, SF-1/DAX-1 repression relief | actives 1.1% (n = 370,000);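 active = inhibition above the mean over all tested compounds plus 3 SD, cut at about 3.6% in these data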;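 also: 0% = DAX-1 cells with DMSO and 100% = cells lacking DAX-1 with DMSO; higher inhibition means more luminescence from relief of DAX-1 repression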
hgDAF12 agonist: H. glycines DAF-12 receptor agonists, primary screen, cell-based, luminescence, HEK293, GAL4 fusion, UAS-luciferase. HEK293 GAL4-hgDAF12 UAS-luciferase reporter, agonist luminescence; normalized to butyrate control. activation, % at 6.8 µM. actives 1.8% (n = 370,000);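 active = activation above a cutoff set at the mean of all screened compounds plus 3 SD, cut at about 10% in these data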;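 also: 0% = DMSO wells and 100% = sodium butyrate wells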
hcDAF12 agonist: H. contortus DAF-12 nuclear receptor activators, primary screen, cell-based, luminescence, HEK293, lit1-tk-luc reporter; HEK293 hcDAF-12 lit1-tk-luc reporter; 0% DMSO, 100% Δ7-dafachronic acid; activation, % at 6.8 µM; actives 1.4% (n = 370,000); AID 652067, 2013;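 active = activation above the mean of all tested compounds plus 3 SD, cut at about 5.5% in these data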;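 also: 100% = response to 3 µM Δ7-dafachronic acid high control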
DAX1 inh-2: DAX1 (NR0B1) inhibitors, primary screen, cell-based, HEK293, Gal4-DAX1, luciferase luminescence; Nuclear receptor subfamily 0 group B member 1 (Homo sapiens), P51843; HEK293 Gal4-DAX1 luciferase reporter; inhibition, % at 6.75 µM; actives 0.99% (n = 340,000); AID 504766, 2011;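 active = inhibition above the mean over all tested compounds plus 3 SD, cut at about 4.2% in these data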;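 also: 0% = DAX1-transfected cells with DMSO and 100% = empty-vector control cells with DMSO; inhibition shows as a rise in luminescence from relieved DAX1 repression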
Target sequence (P51843 207-470 limits assumed): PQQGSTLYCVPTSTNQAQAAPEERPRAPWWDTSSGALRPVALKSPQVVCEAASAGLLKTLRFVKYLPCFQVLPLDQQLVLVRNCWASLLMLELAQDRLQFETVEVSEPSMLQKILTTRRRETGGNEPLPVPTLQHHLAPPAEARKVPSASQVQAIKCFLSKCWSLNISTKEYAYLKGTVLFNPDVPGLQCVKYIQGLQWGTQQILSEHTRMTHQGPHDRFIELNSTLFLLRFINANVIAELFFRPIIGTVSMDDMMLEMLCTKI
AHR activator: AHR activators, primary screen, cell-based, luminescence, luciferase reporter, human | activation, % at 5 µM | AID 2796, 2010 | actives 2.5% (n = 320,000) | AHR-responsive luciferase reporter cells | Aryl hydrocarbon receptor (Homo sapiens), P35869; in the data active = activation above about 47%;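 also: 0% = vehicle wells and 100% = reference agonist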
LXRb hcDAF ctr: LXR agonists, Gal4 luciferase reporter, confirmation, counter-screen for hcDAF-12 agonist project, cell-based, luminescence, HEK293, H. contortus campaign; activation, % at 6.8 µM; shares compounds with hcDAF12 agonist; 3,400 tested, under 10 active; HEK293 Gal4-LXR tk-luc reporter, 24 h; normalized: DMSO 0%, positive control 100%;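 active = mean percent activation of the reporter above a cutoff set as the average over tested compounds plus their standard deviation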
Target sequence (P55055 whole entry, looked up, the tested form may be a part): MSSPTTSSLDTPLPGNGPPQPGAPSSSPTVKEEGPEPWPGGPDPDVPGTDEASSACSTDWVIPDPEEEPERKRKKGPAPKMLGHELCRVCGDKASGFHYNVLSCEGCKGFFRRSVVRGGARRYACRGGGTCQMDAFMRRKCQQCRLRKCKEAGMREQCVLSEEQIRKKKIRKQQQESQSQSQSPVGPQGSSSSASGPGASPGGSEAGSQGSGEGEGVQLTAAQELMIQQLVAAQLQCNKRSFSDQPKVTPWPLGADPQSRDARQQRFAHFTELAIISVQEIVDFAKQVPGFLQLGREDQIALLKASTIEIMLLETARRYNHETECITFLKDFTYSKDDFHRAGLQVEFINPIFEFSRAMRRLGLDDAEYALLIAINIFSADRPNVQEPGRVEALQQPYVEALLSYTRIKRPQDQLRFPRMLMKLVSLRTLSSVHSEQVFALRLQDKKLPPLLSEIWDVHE
hcDAF12 ag: H. contortus DAF-12 receptor agonists, confirmation, cell-based, luminescence, HEK293, lit1-tk-luc, triplicate; shares compounds with hcDAF12 agonist; HEK293 hcDAF-12 lit1-tk-luc reporter; % of Δ7-dafachronic acid response; activation, % at 6.8 µM; actives 61% (n = 3,400); AID 743032, 2013;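 active = mean activation across triplicate tests above the threshold derived from the earlier primary screen, cut at about 5.5% in these data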;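 also: 0% = DMSO only wells and 100% = 3 µM Δ7-dafachronic acid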
hgDAF12 ag: H. glycines DAF-12 receptor agonists, confirmation, cell-based, luminescence, HEK293, GAL4-LBD fusion | actives 80% (n = 3,300) | HEK293 GAL4-hgDAF12 luciferase reporter, agonist mode; percent of butyrate response | shares compounds with hgDAF12 agonist | activation, % at 6.8 µM | AID 743050, 2013;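 active = mean activation over triplicate wells above the hit cutoff derived from the earlier primary screen, cut at about 11% in these data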;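 also: 0% = DMSO low control and 100% = 2 mM sodium butyrate high control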
LXR ag 2: LXR agonists, Gal4 luciferase reporter, confirmation, counter-screen for hgDAF-12 agonist project, cell-based, luminescence, HEK293, H. glycines campaign | AID 743051, 2013 | activation, % at 6.8 µM | shares compounds with hgDAF12 agonist | 24 h | 3,300 tested, under 10 active;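 active = mean activation of the triplicate above a set limit carried over from the primary screen, none filed active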
* = called active by the depositor; · = no result shown. Only some compounds are listed: those with a hit (about 5.7% of all), similar ones and a draw of the others.

SMILES	ssDAF12 agonist	DAX1 inh-1	hgDAF12 agonist	hcDAF12 agonist	DAX1 inh-2	AHR activator	LXRb hcDAF ctr	hcDAF12 ag	hgDAF12 ag	LXR ag 2
COC(=O)c1ccccc1NC(=O)C1CCCC1	-0.6	-0.6	-2.6	-1.3	1.3	2.4	·	·	·	·
CCOC(=O)c1sc(NC(=O)c2cc(-c3cccc(O)c3)on2)c(C(=O)OCC)c1C	-1.7	0.6	-3.8	-0.2	0.3	-1.0	·	·	·	·
O=C(CSc1nnc(-c2cc3ccccc3cc2O)n1Cc1ccco1)N1CCc2ccccc2C1	-1.9	-0.7	0.4	-2.3	-0.2	1.0	·	·	·	·
Cn1c(=O)c(C(=O)Nc2ccccn2)c(O)c2ccccc21	3.0*	3.9*	16.6*	13.8*	3.7	46.6	1.9	18.4*	24.5*	1.2
Cc1ccc2nc(-c3ccc(O)cc3)oc2c1	2.2*	2.8	18.5*	9.0*	-0.4	0.3	1.8	7.2*	21.5*	1.1
CC(=O)Nc1nc2cc(C(N)=O)ccc2s1	-0.8	2.5	1.6	0.7	-1.0	-7.0	·	·	·	·
O=C(Nc1ccc(Cl)cn1)c1ccc2[nH]c(=O)c(=O)[nH]c2c1	-0.8	-0.1	1.8	-0.1	0.2	5.8	·	·	·	·
O=[N+]([O-])c1ccccc1-c1cc(-c2ccccc2O)n[nH]1	0.8	2.2	16.0*	7.9*	0.9	23.0	0.7	3.9	12.9*	0.4
Nc1cc(-c2nc3ncccc3o2)ccc1Cl	1.4*	2.5	14.3*	12.0*	2.3	59.0*	0.9	8.3*	10.1	0.4
COC(=O)CN1C(c2ccccc2O)Nc2ccc(Br)cc2C1c1ccccc1 (configuration not stated)	-1.5	0.3	-3.6	-1.1	-0.7	1.6	·	·	·	·
COc1cccc(C(=O)Nc2ccc3ccccc3c2)c1	0.5	1.5	17.1*	7.5*	-1.5	14.7	1.9	9.9*	24.3*	1.5
COC(=O)C[C@H]1CC[C@@H]2[C@H](COc3ccc(NC(=O)c4ccccc4OC)cc3C(=O)N2C)O1	0.2	-0.3	14.6*	-2.1	·	·	·	·	-0.4	0.0
O=C(O)c1ccc(N/N=C/c2ccc(F)c(F)c2)cc1	0.6	3.5	17.8*	11.5*	-1.9	6.5	1.6	8.2*	16.3*	0.8
O=C(Nc1ccc2c(c1)CCC2)c1cccc(F)c1	0.8	4.4*	18.9*	8.0*	1.3	2.9	1.2	5.7*	13.9*	0.8
CN(C)c1oc(-c2ccccc2)nc1C#N	-1.2	-1.0	0.6	-0.8	1.2	-0.9	·	·	·	·
COc1ccc(C2CC(c3ccncc3)=NN2c2ccc(S(N)(=O)=O)cc2)cc1 (configuration not stated)	0.5	2.9	26.1*	4.5	3.7	·	·	·	21.5*	0.6
Cc1ccc2c(c1)c(C)c(C)n2CC(O)Cn1nnc2ccccc21 (configuration not stated)	-1.0	0.3	6.1	1.2	-0.4	37.9	·	·	·	·
O=C(Nc1ccccc1)c1cc2ccccc2s1	1.1*	4.2*	22.5*	10.3*	2.8	·	1.9	11.3*	20.3*	1.1
COc1ccc(-n2cc3ccc([N+](=O)[O-])cc3n2)cc1	0.3	1.9	21.0*	6.7*	2.4	0.8	1.7	7.1*	18.7*	1.1
COc1cc2c(cc1OC)C1(Nc3c-2c(Cc2ccccc2)nn3-c2ccccc2)C(=O)Nc2ccccc21 (configuration not stated)	-1.3	-0.2	1.1	0.1	2.0	2.6	·	·	·	·
NS(=O)(=O)c1ccc(N/C=C\C(=O)c2ccc(F)cc2)cc1	-0.1	4.2*	16.1*	6.7*	1.0	11.0	0.8	4.7	12.9*	0.5
COc1cccc(-c2nc3ccccc3s2)c1	1.7*	4.4*	17.2*	14.9*	1.1	68.4*	1.6	10.9*	26.6*	1.1
Cc1nnc(-c2ccco2)c2cn(-c3cccc(Br)c3)nc12	-2.7	-1.7	-6.3	-4.1	1.1	9.5	·	·	·	·
C#CCNC(=O)C[C@@H]1C[C@@]2(C(=O)OCC)CCC=C2N(Cc2ccc3c(c2)OCO3)C1=O	-0.8	1.4	0.7	-1.1	·	·	·	·	·	·
CCN(CC1CCCO1)C(=O)CCc1nnc(Cc2ccc3c(c2)OCO3)o1 (configuration not stated)	-0.9	-0.1	-0.7	0.3	1.0	0.6	·	·	·	·
SMILES	ssDAF12 agonist	DAX1 inh-1	hgDAF12 agonist	hcDAF12 agonist	DAX1 inh-2	AHR activator	LXRb hcDAF ctr	hcDAF12 ag	hgDAF12 ag	LXR ag 2
O=C(COC(=O)c1cccc(Br)c1)NC(=O)NC1CCCC1	-0.6	0.3	-2.7	-0.7	-0.9	·	·	·	·	·
Cc1cccc(-c2nnc(-c3ccccc3)o2)c1	0.8	1.5	13.4*	4.4	1.8	32.0	·	·	15.8*	0.6
Oc1cccc(/C=C/c2ccc3cccc(O)c3n2)c1	4.7*	3.6*	23.4*	26.1*	2.8	70.3*	2.3	21.3*	27.8*	1.3
N/C(=N\OC(=O)c1ccc(Cl)c([N+](=O)[O-])c1)c1ccccn1	-1.4	-0.6	0.3	-0.7	-0.2	-5.9	·	·	·	·
COc1cc(NC(=O)c2cc([N+](=O)[O-])ccc2NC(=O)CNC2CCCCC2)cc(OC)c1	-1.1	-0.1	-4.4	-1.6	-0.9	29.4	·	·	·	·
CC(=C/c1ccccc1)/C=N/NC(=O)c1cccs1	-0.6	2.2	19.5*	7.8*	·	-1.3	1.8	8.2*	14.9*	0.9
O=C(CSc1nc2ccccc2c(=O)n1CCCO)NCc1ccccc1	-2.2	0.6	-1.3	-1.4	-1.0	-0.6	·	·	·	·
COc1ccccc1C1CC(=O)Oc2cc(C)c(Cl)cc21 (configuration not stated)	-0.2	-0.8	1.5	-0.8	0.0	·	·	·	·	·
